Results published in PubChem BioAssay (Tox21).
The source made the active and inactive calls. The call rests on the fitted dose curve. Non-standard residues stand in square brackets, D forms with d. Residues, ends and D or L forms follow the SMILES beside them. *: point of attachment. Sta = CC(C)C[C@H](N)[C@@H](O)CC(=O)O; Isovaleryl = CC(C)CC(=O)*

What follows are compounds tested against Acetylcholinesterase (Homo sapiens) (UniProt P22303) (assay: Acetylcholinesterase (AChE) small molecule antagonists: enzyme-based qHTS assay with human liver microsomes (AID 1347399; further: nearly all actives have a fitted effect of over 60% in size)). Conditions: Potency: qHTS inhibition; outcome: qHTS inhibition; series mostly up to 115 µM; activity change, negative = inhibition: at the top concentration.
Chain of Acetylcholinesterase (Homo sapiens) (P22303 whole entry, looked up): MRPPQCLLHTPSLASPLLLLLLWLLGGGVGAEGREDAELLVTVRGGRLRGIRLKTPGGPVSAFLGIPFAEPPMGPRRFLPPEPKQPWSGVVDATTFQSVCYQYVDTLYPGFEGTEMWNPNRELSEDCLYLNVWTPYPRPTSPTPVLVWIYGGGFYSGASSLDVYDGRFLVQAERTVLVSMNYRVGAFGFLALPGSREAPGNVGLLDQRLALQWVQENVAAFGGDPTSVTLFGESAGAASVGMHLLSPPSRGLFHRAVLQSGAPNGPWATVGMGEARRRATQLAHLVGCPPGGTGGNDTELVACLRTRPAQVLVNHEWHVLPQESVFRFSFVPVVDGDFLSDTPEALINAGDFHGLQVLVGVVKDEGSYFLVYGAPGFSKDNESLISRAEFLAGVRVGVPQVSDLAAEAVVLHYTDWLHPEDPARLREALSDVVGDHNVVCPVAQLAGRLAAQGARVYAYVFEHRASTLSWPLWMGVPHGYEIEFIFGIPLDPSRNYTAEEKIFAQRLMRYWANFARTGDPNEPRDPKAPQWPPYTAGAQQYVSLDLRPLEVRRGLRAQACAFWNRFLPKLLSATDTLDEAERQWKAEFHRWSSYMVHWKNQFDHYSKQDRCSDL
Outline: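 Recombinant human AChE (50 mU/mL in the enzyme mix) and human liver microsomes (0.25 mg/mL final) were preincubated with compound and NADPH (0.25 mg/mL final) for 30 min at 37 C. Acetylthiocholine/DTNB was then added; thiocholine was read colorimetrically after 10 min at room temperature.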
On the % scale 0 is the no-effect control and ±100 the full control effect.

Row | SMILES | activity change, negative = inhibition | Potency
1 | O=C1c2ccccc2C(=O)C1c1ccc2cc(S(=O)(=O)O)cc(S(=O)(=O)O)c2n1 | 86.9% (inactive) | –
2 | Cn1sccc1=O | – | inactive
3 | COS(C)(=O)=O | – | inactive
4 | O=C(O)c1c(Cl)ccc(Cl)c1Cl | 0.372% (inactive) | –
5 | COc1ccc(N)c([N+](=O)[O-])c1 | 6.64% (inactive) | –
6 | CC(C)(CO)CO | – | inactive
7 | CCCCCCCCCOCC1CO1 (stereo not given) | 0.341% (inactive) | –
8 | CCCCOCCOCCOCCO | – | inactive
9 | CC(C)(C)C(O)/C=C/c1ccc2c(c1)OCO2 (stereo not given) | 0.71% [at 53 µM] (inactive) | –
10 | CCOCCO | – | inactive
11 | O=C1c2ccccc2C(=O)C1c1ccccc1 | 0.338% [at 53 µM] (inactive) | –
12 | O=c1c(O)c(O)c1=O | 0.482% (inactive) | –
13 | CN1CCN(C(c2ccccc2)c2ccccc2)CC1 | -1.93% [at 53 µM] (inactive) | –
14 | Cc1cc(O)c2c(c1)C(=O)c1cc(O)cc(O)c1C2=O | – | inactive
15 | C=CC(C)(C)CC(=O)OC | -0.838% (inactive) | –
16 | Cn1c(=O)c2[nH]cnc2n(C)c1=O | – | inactive
17 | CCCCCC/C=C/CCCCCCCC(=O)O | – | inactive
18 | CCc1cc2cc(OC)c(OC)cc2c(Cc2ccccc2)n1 | -1.41% [at 53 µM] (inactive) | –
19 | OC1C(O)C(O)C(O)C(O)C1O (stereo not given) | – | inactive
20 | CCCCCCCCCCO[C@@H]1O[C@H](CO)[C@@H](O)[C@H](O)[C@H]1O | -0.458% (inactive) | –

Row | SMILES | activity change, negative = inhibition | Potency
21 | COC(C)(OC)OC | -2.36% (inactive) | –
22 | Cc1ccc(N=Nc2c(O)ccc3ccccc23)c(C)c1 | -2.76% [at 53 µM] (inactive) | –
23 | CCCCCCC(C)(C)C(=O)O | 1.08% (inactive) | –
24 | Oc1ccc2ccccc2c1N=Nc1ccccc1 | – | inactive
25 | CCSC(=O)N(CC)CC | 1.3% (inactive) | –
26 | CC(=O)OCC(=O)[C@@]1(O)CCC2C3CCC4=CC(=O)CC[C@]4(C)C3[C@@H](O)C[C@@]21C (stereo not given in full) | 10.8% [at 53 µM] (inactive) | –
27 | C=C/C=C/C=C/CCCCC | -1.78% [at 23.6 µM] (inactive) | –
28 | CC1(C)[C@@H]2CC[C@@]1(C)[C@H](O)C2 | 0.595% (inactive) | –
29 | CC(=O)N(CC(O)CN(C(C)=O)c1c(I)c(C(=O)NCC(O)CO)c(I)c(C(=O)NCC(O)CO)c1I)c1c(I)c(C(=O)NCC(O)CO)c(I)c(C(=O)NCC(O)CO)c1I (stereo not given) | -0.168% [at 53 µM] (inactive) | –
30 | CC1=CC(C)C(C=O)CC1 (stereo not given) | -0.312% (inactive) | –
31 | CC(C)=CCl | – | inactive
32 | O=C1Nc2ccccc2C1(c1ccc(O)cc1)c1ccc(O)cc1 | – | inactive
33 | CC(C)CC(=O)N[C@H](C(=O)N[C@H](C(=O)N[C@@H](CC(C)C)[C@@H](O)CC(=O)N[C@@H](C)C(=O)N[C@@H](CC(C)C)[C@@H](O)CC(=O)O)C(C)C)C(C)C (Isovaleryl-VV[Sta]A[Sta]-OH) | 0.544% [at 53 µM] (inactive) | –
34 | O=C(O)c1ccc2c(c1)C(=O)OC2=O | – | inactive
35 | Nc1ccn([C@@H]2O[C@H](CO)[C@@H](O)[C@@H]2O)c(=O)n1 | 0.554% (inactive) | –
36 | CCCCC(CC)CO (stereo not given) | – | inactive
37 | Cc1ccc2nc(-c3ccc(N)cc3)sc2c1S(=O)(=O)O | 3.88% [at 53 µM] (inactive) | –
38 | CC(C)(c1cc(Br)c(OCC(Br)CBr)c(Br)c1)c1cc(Br)c(OCC(Br)CBr)c(Br)c1 (stereo not given) | 2.02% [at 53 µM] (inactive) | –
39 | COc1ccc(C(=O)CC(=O)c2ccc(C(C)(C)C)cc2)cc1 | – | inactive
40 | CN1N=C(C(N)=O)CCC1=O | -0.0401% [at 53 µM] (inactive) | –
